# From ChEMBL document CHEMBL3988442, “University of Dundee, Small-Polar-MMV Screening Library” (2021)
# In all, about 66,000 compounds went through this assay and about 960 (1.5%) showed an effect of 50% or more. This is one part of a sample in which strong results are shown more often than they occur.
# Test system: Trypanosoma brucei
# Experiment: Trypanosoma brucei 72 hour study
# Assay type: functional, organism-based
# Design: scale not given: in the data most compounds retested in dose-response had high values
compound,measurement,setting,value
CCc1ccc(C(O)CN2CCN(c3cccc(OC)c3)CC2)cc1 (stereo not drawn),Percent Effect,"30 µM, 30.03 µM",-8.228%
COc1cc(CCC(=O)N2CCC(c3cc4ncc(C)nc4[nH]3)C2)on1 (stereo not drawn),Percent Effect,"30.3 µM, […]",31.83%
CC(C)Cn1cncc1-c1nc2c([nH]1)CCCNC2=O,Percent Effect,"30 µM, 30.03 µM",-24.09%
Cc1cc2ncc(CN(C)C)c(C3CCN(C)CC3)n2n1,Percent Effect,"30.3 µM, […]",99.05%
Cc1cc(C)c2cc(CNC(C)C)c3nn(C)c(=O)n3c2c1,Percent Effect,"30.3 µM, […]",99.68%
NCC(c1ccccc1)N1CCc2sccc2C1 (stereo not drawn),Percent Effect,"30 µM, 30.03 µM",35.83%
CS(=O)(=O)NCCCNC(=O)c1cnc(-c2ccsc2)s1,Percent Effect,"30 µM, 30.03 µM",-7.977%
CN(Cc1ccco1)[C@@H]1CN(Cc2ccsc2)C[C@@H]2CCCO[C@@H]21.O=C(O)C(F)(F)F.O=C(O)C(F)(F)F,Percent Effect,"30 µM, 30.03 µM",27.39%
CC(C)CC(=O)N1CC(=O)c2sc(NC3CCCCC3)nc2C1,Percent Effect,"30.3 µM, […]",-18.82%
Cc1occc1C(=O)NCC(=O)NCCCOc1ccc(F)cc1,Percent Effect,"30 µM, 30.03 µM",-42.11%
CCCN1CCN(C(=O)c2cnn(-c3ccccc3F)c2)CC1,Percent Effect,"30 µM, 30.03 µM",55.35%
O=C(O)C(F)(F)F.O=C(O)C(F)(F)F.O=C1COC2(CCN(Cc3cccs3)CC2)CN1c1cccnc1,Percent Effect,"30 µM, 30.03 µM",-14.7%
O=C(O)C(F)(F)F.O=C(c1cnoc1)N1CCC[C@]2(C[C@@H](Oc3ccccn3)CO2)C1,Percent Effect,"30 µM, 30.03 µM",-14.73%
c1ccc(-c2nc3c(c(NCc4nnc5n4CCC5)n2)CCNC3)cc1,Percent Effect,"30.3 µM, […]",7.408%
Cc1noc(C)c1C(=O)N1CC[C@]2(C[C@@H](OCc3cccnc3)CO2)C1.O=C(O)C(F)(F)F,Percent Effect,"30.3 µM, […]",-230.9%
COc1ccccc1OCCNS(=O)(=O)N1CCOCC1,Percent Effect,"30 µM, 30.03 µM",-16.37%
O=C(NCCSCc1ccc(Br)s1)C1CCCN(c2cnccn2)C1 (stereo not drawn),Percent Effect,"30 µM, 30.03 µM",-0.7253%
O=C(NCCSCc1cccs1)C1CCCN(C(=O)N2CCCC2)C1 (stereo not drawn),Percent Effect,"30 µM, 30.03 µM",-13.33%
O=C(NCCSCc1ccc(Br)s1)C1CCCN(C(=O)c2cccs2)C1 (stereo not drawn),Percent Effect,"30 µM, 30.03 µM",59.17%
COc1ccc(OCC(=O)NS(=O)(=O)c2ccc(Br)s2)cc1,Percent Effect,10 µM,-20.86%
Cc1ccc2c(n1)N(Cc1ccncc1)CCN(S(C)(=O)=O)C2.O=C(O)C(F)(F)F.O=C(O)C(F)(F)F,Percent Effect,"30 µM, 30.03 µM",-12.2%
COCCn1cc2c(n1)C(CNCc1ccsc1)OCC2.O=C(O)C(F)(F)F (stereo not drawn),Percent Effect,"30.3 µM, […]",-36.05%
Cc1cnc(N2CCO[C@@H]3CC(COCc4cccnc4)C[C@H]32)nc1.O=C(O)C(F)(F)F.O=C(O)C(F)(F)F (stereo partly drawn),Percent Effect,"30.3 µM, […]",-14.97%
CC(C)(C)SCC(=O)NCCc1csc(N2CCCC2)n1,Percent Effect,"30 µM, 30.03 µM",-0.8864%
Cc1cc(COC(=O)[C@@H]2Cc3ccccc3CN2S(C)(=O)=O)no1,Percent Effect,"30 µM, 30.03 µM",77.9%
CN1CC2(CCN(Cc3cccnc3)CC2)c2cc(F)ccc21,Percent Effect,"30.3 µM, […]",-24.44%
Cn1cc(CN2CCC(F)(F)C3(CCN(c4cccnc4)C3)C2)cn1.O=C(O)C(F)(F)F.O=C(O)C(F)(F)F (stereo not drawn),Percent Effect,"30.3 µM, […]",3.133%
Cc1occc1C(=O)N1CCn2c(COCC3CC3)cnc2C1C (stereo not drawn),Percent Effect,"30 µM, 30.03 µM",51.37%
CN(c1ncnc2ccccc12)C1CCCN(c2cccnn2)C1 (stereo not drawn),Percent Effect,"30.3 µM, […]",-20.2%
COC(=O)C1CN(Cc2ccn(-c3ccc(F)cc3)n2)CCO1 (stereo not drawn),Percent Effect,"30 µM, 30.03 µM",-55.87%
O=C(Nc1cccnc1)NC1CCN(c2ccccc2OC(F)F)C1 (stereo not drawn),Percent Effect,"30 µM, 30.03 µM",-24.57%
COc1ccc(OCCc2cc(C3CNCCO3)nn2C)cc1 (stereo not drawn),Percent Effect,"30.3 µM, […]",1.828%
Cc1ccccc1SC1CCN(C(=O)C2CNCC(=O)N2)CC1 (stereo not drawn),Percent Effect,"30.3 µM, […]",6.741%
CCn1nc(C)c(-c2cncn2CCN(C)C2CCCC2)c1C.Cl,Percent Effect,"30.3 µM, […]",-4.685%
COCCN1CCC(CNC(=O)C2(c3ccccc3)CCOCC2)C1 (stereo not drawn),Percent Effect,"30.3 µM, […]",-10.94%
O=C(C1CCCC1)N1C[C@@H]2CCN(c3cnccn3)C[C@@H]2C1.O=C(O)C(F)(F)F,Percent Effect,"30.3 µM, […]",-13.6%
CC(C)CC(=O)N1CC(=O)c2sc(Nc3ccc(F)cc3)nc2C1,Percent Effect,"30.3 µM, […]",-26.14%
CSCC[C@@H](CO)Nc1ccc(-c2nc(-c3ccccc3F)no2)cn1,Percent Effect,"30.3 µM, […]",-25.91%
O=C(CCSc1ccccc1F)N1CCN(c2cnccn2)CC1,Percent Effect,"30 µM, 30.03 µM",98.54%
CCCN(CCC)c1ncc(S(=O)(=O)c2ccccc2)c(N)n1,Percent Effect,"30.3 µM, […]",81.44%
CCc1cc(N2C[C@H](C3CC3)[C@@H](N)C2)nc(N2CCCC2)n1,Percent Effect,"30 µM, 30.03 µM",72.1%
O=C(NCC1CC1)[C@@H]1CC[C@@H]2[C@@H](CCN2Cc2ccco2)O1.O=C(O)C(F)(F)F,Percent Effect,"30.3 µM, […]",-31.37%
Fc1cnc(N2CCCC3(COCCN(c4nccs4)C3)C2)nc1.O=C(O)C(F)(F)F.O=C(O)C(F)(F)F (stereo not drawn),Percent Effect,"30 µM, 30.03 µM",60.81%
CCS(=O)(=O)N1Cc2ccccc2CC1C(=O)OCc1c(C)noc1C (stereo not drawn),Percent Effect,"30 µM, 30.03 µM",-54.09%
Cc1nc(-c2ncc(C(=O)NCCNc3ncccc3C)c(O)n2)cs1,Percent Effect,"30 µM, 30.03 µM",-1.041%
CCc1noc(CNCCn2cc(C)cn2)n1,Percent Effect,"30.3 µM, […]",-10.46%
Cc1ccccc1CNC(=O)Cn1ncc2c1c(C)nn2C,Percent Effect,"30.3 µM, […]",-7.192%
CC[C@@H]1N(Cc2ccc(OC)cc2)CCC[C@]12CCC(=O)N2CCOC.O=C(O)C(F)(F)F,Percent Effect,"30.3 µM, […]",-46.04%
